Measured values from PubChem BioAssay AID624101 (Broad Institute, 2012).
Screen size: about 70,000 compounds; about 120 (0.17%) were called active. No stated cut-off is given here; in the data, active means inhibition above about 34%; inconclusive means no clear call, values can overlap the other calls; inactive means below about 11%. For the sample, actives were picked, then their nearest neighbours and some compounds at random.

The molecules below were run against Isocitrate dehydrogenase [NADP] cytoplasmic (Homo sapiens) (UniProt O75874) (assay: PubChem AID 624101). Conditions: IDH1 R132H reductase, diaphorase/resazurin fluorescence, 60 min; at 10 µM; hits give high values.
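Further: 0% = DMSO and 100% = no enzyme.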

Chain of Isocitrate dehydrogenase [NADP] cytoplasmic (Homo sapiens) (O75874 whole entry R132H): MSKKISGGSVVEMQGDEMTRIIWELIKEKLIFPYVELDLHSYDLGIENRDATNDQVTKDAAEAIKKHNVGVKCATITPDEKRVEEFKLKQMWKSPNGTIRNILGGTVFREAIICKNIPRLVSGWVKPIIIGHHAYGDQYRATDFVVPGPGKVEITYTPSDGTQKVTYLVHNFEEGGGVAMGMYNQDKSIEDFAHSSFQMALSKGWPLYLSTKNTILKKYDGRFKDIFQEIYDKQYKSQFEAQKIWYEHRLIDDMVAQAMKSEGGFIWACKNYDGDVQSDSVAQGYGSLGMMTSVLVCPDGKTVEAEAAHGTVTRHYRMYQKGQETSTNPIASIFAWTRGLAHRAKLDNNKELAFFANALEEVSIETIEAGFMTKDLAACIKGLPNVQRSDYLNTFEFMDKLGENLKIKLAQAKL

Row | Structure (SMILES) | inhibition
1 | C[C@H](CO)N1C[C@H](C)[C@H](CN(C)C(=O)C2CCOCC2)Oc2ncc(-c3ccccc3)cc2C1=O | 0.163% (inactive)
2 | COc1ccc(-c2cnc3c(c2)C(=O)N([C@@H](C)CO)C[C@@H](C)[C@H](CN(C)C(=O)C2CCCCC2)O3)cc1 | -0.366% (inactive)
3 | CO[C@H]1CN(C)C(=O)c2cc(NS(=O)(=O)c3ccccc3)ccc2OC[C@H](C)N(C(=O)NC(C)C)C[C@@H]1C | 0.066% (inactive)
4 | O=C(C[C@H]1C=C[C@@H](NC(=O)NC2CCCCC2)[C@@H](CO)O1)NCc1ccc(Cl)cc1 | 0.05% (inactive)
5 | COc1ccc(NC(=O)N[C@H]2CC[C@H](CCn3cc(-c4ccccc4F)nn3)O[C@H]2CO)cc1 | -0.29% (inactive)
6 | COc1ccccc1CNC(=O)C[C@H]1C[C@@H]2c3cc(NC(=O)c4ccc5c(c4)OCO5)ccc3O[C@@H]2[C@H](CO)O1 | -0.69% (inactive)
7 | CN1CCN(C(=O)C[C@H]2C[C@H]3c4cc(NC(=O)Nc5ccccc5F)ccc4O[C@H]3[C@H](CO)O2)CC1 | -0.523% (inactive)
8 | C[C@@H]1CN([C@H](C)CO)S(=O)(=O)c2ccc(-c3ccc(C(=O)N(C)C)cc3)cc2O[C@@H]1CN(C)C(=O)Nc1ccccc1F | 0.371% (inactive)
9 | O=C(C[C@H]1CC[C@@H](NC(=O)Nc2ccc(C(F)(F)F)cc2)[C@H](CO)O1)NCc1cc(F)cc(F)c1 | 0.19% (inactive)
10 | O=C(N[C@H]1CC[C@@H](CCNS(=O)(=O)c2ccccc2)O[C@H]1CO)c1cccnc1 | -0.222% (inactive)
11 | CCCNC(=O)Nc1ccc2c(c1)C(=O)N(C)C[C@@H](OC)[C@@H](C)CN(C)[C@@H](C)CO2 | -0.291% (inactive)
12 | O=C(C[C@@H]1C[C@H]2c3cc(NC(=O)C4CCOCC4)ccc3O[C@H]2[C@@H](CO)O1)NCCN1CCCCC1 | -0.003% (inactive)
13 | O=C(N[C@@H]1CC[C@@H](CCn2cc(-c3ccccn3)nn2)O[C@@H]1CO)c1ccccc1 | 0.105% (inactive)
14 | CCCNC(=O)N1C[C@H](C)[C@H](OC)CN(C)C(=O)c2cc(NC(=O)CC)ccc2OC[C@H]1C | -0.059% (inactive)
15 | O=C(Nc1ccc(C(F)(F)F)cc1)N[C@@H]1CC[C@H](CCNC(=O)c2ccccc2F)O[C@H]1CO | 0.069% (inactive)
16 | CO[C@H]1CN(C)C(=O)c2cc(NC(=O)c3ccccc3)ccc2OC[C@H](C)NC[C@H]1C | 0.304% (inactive)
17 | CN(C)C(=O)C[C@@H]1C=C[C@H](NC(=O)Nc2cccc(F)c2)[C@H](CO)O1 | 0.0155% (inactive)
18 | C/C=C/c1cnc2c(c1)C(=O)N([C@@H](C)CO)C[C@@H](C)[C@@H](CN(C)C(=O)c1cnccn1)O2 | -1.79% (inactive)
19 | CCCC(=O)Nc1ccc2c(c1)OC[C@H](C)N(CCC(F)(F)F)C[C@@H](C)[C@H](OC)CN(C)C2=O | -0.114% (inactive)
20 | Cc1ccc(-c2cnc3c(c2)C(=O)N([C@@H](C)CO)C[C@H](C)[C@H](CN(C)C(=O)c2cccnc2)O3)cc1 | -1.23% (inactive)
21 | C[C@H](NC(=O)N(C)C[C@@H]1OCc2ccccc2-c2ccccc2C(=O)N([C@H](C)CO)C[C@@H]1C)c1ccccc1 | -1.38% (inactive)
22 | C/C=C/c1cnc2c(c1)C(=O)N([C@H](C)CO)C[C@H](C)[C@H](CN(C)C(=O)c1cccc(F)c1)O2 | 0.473% (inactive)

Row | Structure (SMILES) | inhibition
23 | O=C(Cc1ccncc1)NCC[C@H]1CC[C@@H](NC(=O)Nc2ccc(Cl)cc2)[C@@H](CO)O1 | 0.092% (inactive)
24 | CCCC(=O)Nc1ccc2c(c1)C(=O)N(C)C[C@H](OC)[C@@H](C)CN(C(C)=O)[C@H](C)CO2 | 0.373% (inactive)
25 | COCc1cn(CC[C@H]2CC[C@@H](NC(=O)Nc3ccc(OC)cc3)[C@@H](CO)O2)nn1 | 0.176% (inactive)
26 | O=C(C[C@@H]1CC[C@H](NS(=O)(=O)c2cccc(F)c2)[C@H](CO)O1)N1CCCCC1 | 0.0905% (inactive)
27 | Cc1ccc(S(=O)(=O)NCC[C@@H]2CC[C@H](NC(=O)c3ccccn3)[C@H](CO)O2)cc1 | -0.387% (inactive)
28 | O=C(C[C@@H]1CC[C@@H](NC(=O)C2CCOCC2)[C@H](CO)O1)Nc1ccc(-c2ccccc2)cc1 | 0.222% (inactive)
29 | O=C(N[C@H]1CC[C@@H](CCNS(=O)(=O)c2ccc(F)cc2)O[C@@H]1CO)c1ccccn1 | 0.234% (inactive)
30 | CCCc1cn(CC[C@@H]2CC[C@H](NS(=O)(=O)c3ccccc3Cl)[C@H](CO)O2)nn1 | -0.0115% (inactive)
31 | CO[C@H]1CN(C)C(=O)c2ccc(NC(=O)C3CCC3)cc2OC[C@@H](C)N(Cc2ccccn2)C[C@H]1C | 0.331% (inactive)
32 | CN(C)CCCNC(=O)C[C@@H]1C=C[C@H](NC(=O)Cc2cccnc2)[C@H](CO)O1 | 0.394% (inactive)
33 | CO[C@H]1CN(C)C(=O)c2ccc(NC(=O)c3nc4ccccc4s3)cc2OC[C@@H](C)N(Cc2cncnc2)C[C@H]1C | -1.03% (inactive)
34 | C[C@@H]1CN([C@H](C)CO)C(=O)c2cc(-c3ccccc3)cnc2O[C@H]1CN(C)C(=O)Nc1ccccc1 | -0.031% (inactive)
35 | COc1cccc(S(=O)(=O)Nc2ccc3c(c2)C(=O)N(C)C[C@@H](OC)[C@H](C)CN(C(=O)Cc2cccnc2)[C@H](C)CO3)c1 | 0.018% (inactive)
36 | CO[C@H]1CN(C)C(=O)c2ccc(NS(=O)(=O)c3cn(C)cn3)cc2OC[C@H](C)N(C)C[C@H]1C | -0.0025% (inactive)
37 | CO[C@H]1CN(C)C(=O)c2ccc(NC(=O)c3cc(C)on3)cc2OC[C@H](C)N(C)C[C@H]1C | 0.444% (inactive)
38 | CO[C@@H]1CN(C)C(=O)c2ccc(NS(=O)(=O)c3cccc(Cl)c3)cc2OC[C@H](C)NC[C@H]1C | -0.827% (inactive)
39 | C[C@@H]1CN([C@H](C)CO)S(=O)(=O)c2ccc(-c3ccncc3)cc2O[C@@H]1CN(C)C(=O)CN(C)C | 0.556% (inactive)
40 | C[C@H](NC(=O)C[C@@H]1CC[C@@H](NC(=O)Cc2ccccn2)[C@@H](CO)O1)c1ccccc1 | 0.0085% (inactive)
41 | O=C(NCCCn1ccnc1)c1cnn2c(C(F)(F)F)cc(-c3ccccc3)nc12 | 42.5% (active)
42 | COCCNC(=O)C[C@H]1C=C[C@@H](NS(=O)(=O)c2ccc(C)cc2)[C@@H](CO)O1 | -0.16% (inactive)
43 | O=C(O)C[C@@H]1C[C@@H]2c3cc(NC(=O)NC4CCCC4)ccc3O[C@@H]2[C@H](CO)O1 | -0.0525% (inactive)
44 | CN(C)CCCNC(=O)C[C@@H]1C=C[C@H](NC(=O)c2ccccc2F)[C@H](CO)O1 | 0.626% (inactive)

Row | Structure (SMILES) | inhibition
45 | CO[C@@H]1CN(C)C(=O)c2ccc(NS(C)(=O)=O)cc2OC[C@@H](C)N(C(=O)C2CCOCC2)C[C@@H]1C | -0.272% (inactive)
46 | C[C@@H]1CN([C@@H](C)CO)S(=O)(=O)c2ccc(C#Cc3ccncc3)cc2O[C@@H]1CN(C)S(=O)(=O)c1ccccc1 | -0.653% (inactive)
47 | O=C(Cc1ccncc1)NCC[C@H]1CC[C@H](NC(=O)C2CC2)[C@H](CO)O1 | 0.014% (inactive)
48 | CN(C)C(=O)C[C@@H]1C[C@@H]2c3cc(NC(=O)c4ccc5c(c4)OCO5)ccc3O[C@@H]2[C@H](CO)O1 | -0.927% (inactive)
49 | CC(C)NC(=O)N[C@H]1CC[C@H](CC(=O)NC2Cc3ccccc3C2)O[C@H]1CO | 0.112% (inactive)
50 | CO[C@@H]1CN(C)C(=O)c2ccc(NC(=O)c3ccc(F)cc3)cc2OC[C@H](C)N(C)C[C@H]1C | 0.002% (inactive)
51 | CO[C@@H](CN(C)S(=O)(=O)c1ccccc1)[C@@H](C)CN(Cc1ccccc1Cl)[C@H](C)CO | -0.567% (inactive)
52 | O=C(N[C@@H]1CC[C@H](CCn2cc(C3CC3)nn2)O[C@H]1CO)c1cccnc1 | 0.0945% (inactive)
53 | CO[C@@H]1CN(C)C(=O)c2cc(NC(=O)Nc3cc(F)ccc3F)ccc2OC[C@H](C)N(C)C[C@@H]1C | -0.288% (inactive)
54 | Cc1ccc(S(=O)(=O)NCC[C@H]2CC[C@@H](NS(=O)(=O)c3ccccc3Cl)[C@H](CO)O2)cc1 | 0.263% (inactive)
55 | CO[C@@H](CN(C)C(=O)c1cnccn1)[C@H](C)CN([C@H](C)CO)S(=O)(=O)c1ccc(C)cc1 | 0.027% (inactive)
56 | C[C@@H]1CN([C@H](C)CO)C(=O)c2cc(Br)cnc2O[C@@H]1CN(C)C(=O)Nc1ccc(F)cc1 | 0.064% (inactive)
57 | CO[C@H]1CN(C)C(=O)c2cc(NS(=O)(=O)c3ccc(C)cc3)ccc2OC[C@H](C)NC[C@H]1C | 0.218% (inactive)
58 | CO[C@H]1CN(C)C(=O)c2cc(NS(=O)(=O)CC(F)(F)F)ccc2OC[C@@H](C)N(Cc2nccs2)C[C@@H]1C | 0.457% (inactive)
59 | COCCNC(=O)C[C@H]1C[C@H]2c3cc(NS(C)(=O)=O)ccc3O[C@H]2[C@H](CO)O1 | -0.133% (inactive)
60 | CC(=O)N(C)C[C@@H]1Oc2cc(-c3cncnc3)ccc2S(=O)(=O)N([C@@H](C)CO)C[C@H]1C | 1.05% (inactive)
61 | COCC(=O)Nc1ccc2c(c1)OC[C@H](C)N(C(=O)c1cnccn1)C[C@@H](C)[C@H](OC)CN(C)C2=O | 0.439% (inactive)
62 | O=C(NCC[C@H]1CC[C@H](NC(=O)C2CC2)[C@@H](CO)O1)c1cc(Cl)cc(Cl)c1 | -0.0835% (inactive)
63 | CO[C@@H]1CN(C)C(=O)c2cc(NC(=O)C3CCOCC3)ccc2OC[C@H](C)N(Cc2cccnc2)C[C@H]1C | -0.057% (inactive)
64 | CO[C@@H]1CN(C)C(=O)c2cc(NC(=O)C3CC3)ccc2OC[C@H](C)N(C(=O)CN2CCOCC2)C[C@@H]1C | 0.377% (inactive)
65 | CC(C)CC#Cc1ccc2c(c1)O[C@@H](CN(C)C(=O)c1ccccn1)[C@@H](C)CN([C@H](C)CO)S2(=O)=O | -2.87% (inactive)
